About 14,000 (4.5%) of roughly 310,000 compounds showed an effect of 50% or more. Effects have a minus sign here. For the sample, strong results were picked, then their nearest neighbours and some compounds at random.
Target: human ether-à-go-go-related gene (hERG) potassium channel (human, UniProt Q12809)
Experiment: primary screen, population patch clamp on CHO cells stably expressing hERG; higher = less effect of the substance
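Note: peak tail current of the secondary pulse compared with the same well before compound.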

human ether-à-go-go-related gene (hERG) potassium channel, sequence (Q12809 whole entry, looked up): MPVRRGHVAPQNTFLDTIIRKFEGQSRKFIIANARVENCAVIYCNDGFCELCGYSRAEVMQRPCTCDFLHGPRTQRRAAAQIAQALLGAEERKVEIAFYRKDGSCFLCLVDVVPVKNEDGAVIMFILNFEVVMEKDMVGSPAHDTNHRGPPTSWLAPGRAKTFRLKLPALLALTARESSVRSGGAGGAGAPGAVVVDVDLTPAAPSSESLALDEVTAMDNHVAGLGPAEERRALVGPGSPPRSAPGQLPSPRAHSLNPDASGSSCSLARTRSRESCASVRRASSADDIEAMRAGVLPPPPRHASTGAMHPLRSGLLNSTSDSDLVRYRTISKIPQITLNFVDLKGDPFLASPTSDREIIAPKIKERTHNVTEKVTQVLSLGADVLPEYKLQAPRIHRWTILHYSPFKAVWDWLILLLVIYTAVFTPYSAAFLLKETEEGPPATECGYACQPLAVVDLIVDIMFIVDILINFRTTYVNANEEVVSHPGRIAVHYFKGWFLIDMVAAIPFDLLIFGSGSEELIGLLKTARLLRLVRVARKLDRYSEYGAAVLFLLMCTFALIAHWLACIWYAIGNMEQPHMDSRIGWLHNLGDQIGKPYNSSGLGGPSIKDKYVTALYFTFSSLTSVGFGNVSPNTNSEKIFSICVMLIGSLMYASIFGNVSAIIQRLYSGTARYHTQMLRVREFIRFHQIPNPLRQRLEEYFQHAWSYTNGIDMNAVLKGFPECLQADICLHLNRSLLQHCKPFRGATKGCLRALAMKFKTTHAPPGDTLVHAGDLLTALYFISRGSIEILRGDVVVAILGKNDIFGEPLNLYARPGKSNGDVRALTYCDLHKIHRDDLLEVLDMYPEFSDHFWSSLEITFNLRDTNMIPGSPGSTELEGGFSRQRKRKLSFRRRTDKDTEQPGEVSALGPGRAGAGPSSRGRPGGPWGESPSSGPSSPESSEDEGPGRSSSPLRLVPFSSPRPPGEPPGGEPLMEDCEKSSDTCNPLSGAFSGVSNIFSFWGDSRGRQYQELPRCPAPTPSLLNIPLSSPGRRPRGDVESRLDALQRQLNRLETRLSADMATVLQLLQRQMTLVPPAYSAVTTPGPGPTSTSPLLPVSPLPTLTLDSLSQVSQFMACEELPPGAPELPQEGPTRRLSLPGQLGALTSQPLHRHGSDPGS

Row | Compound | hERG current change (%, negative = inhibition) at 10uM [%]
1 | O=C(O)COc1ccccc1/C=N/NC(=O)CN1CCN(Cc2ccc(Cl)cc2)CC1 | 10.7
2 | O=C(CN1CCN(C(=O)c2ccco2)CC1)Nc1ccc(Cl)c(S(=O)(=O)N2CCOCC2)c1 | -25.6
3 | CCN(CC)S(=O)(=O)c1cccc(-c2n[nH]c(=S)n2C)c1 | -51.8
4 | CCOc1ccc(N(C(=O)c2cnsn2)C(C(=O)NC2CCCCC2)c2ccncc2)cc1 (centres unmarked) | -69.4
5 | OC(CN1CCN(Cc2ccccc2)CC1)c1ccccc1 (centres unmarked) | -30.3
6 | Cc1csc(=O)n1CC(=O)OCC(=O)c1c(N)n(CC(C)C)c(=O)n(C)c1=O | -10.7
7 | COc1cc(/C=C/c2ccc3cccc(O)c3n2)ccc1O | -0.305
8 | O=C(N/C(=C/c1ccc(Br)cc1)C(=O)N1CCOCC1)c1ccc(Br)o1 | -70.2
9 | CCOC(=O)C1CCN(C(=O)C2CCN(c3nnc(-n4cccc4)s3)CC2)CC1 | -62.5
10 | O=C(c1ccco1)N1CCN(C(=O)c2cc3sccc3n2Cc2ccccc2)CC1 | -55.6
11 | CCc1ccc(OCC(=O)O/N=C(\N)Cc2ccc([N+](=O)[O-])cc2)cc1 | -53.9
12 | Cc1ccc(NC(=O)CSc2ccc(-c3ccco3)nn2)c(C)c1 | -24.4
13 | O=C(c1cc(F)ccc1F)C1CCCN(Cc2cccn2-c2ccccn2)C1 (centres unmarked) | -77.9
14 | O=C1Nc2cc(C(=O)NCCN3CCCCCC3)ccc2S/C1=C\c1ccccc1 | -43.9
15 | COc1cccc(/C=C/C(=O)Nc2ccc3[nH]c(=O)[nH]c3c2)c1 | 7.9
16 | COc1cccc(-c2ccc(NC(=O)C3CCCN(Cc4cnn(C(C)C)c4)C3)cc2)c1 (centres unmarked) | -79.7
17 | COc1ccccc1C(=O)NCC(c1cccs1)N1CCc2ccccc21 (centres unmarked) | 1.26
18 | CCN(CC)S(=O)(=O)c1ccc2c(c1)c(=O)c(C(=O)NCCCN(C)c1ccccc1)cn2C | -12.2
19 | Cc1c(C)c2cc(Cl)c(O)c(CN3CCCC(C)C3)c2oc1=O (centres unmarked) | 8.5
20 | COc1ccc(C(=O)NCC(=O)OCC(=O)c2ccc3c(c2)NC(=O)CO3)cc1OC | -22
21 | CC(C)c1ccc(S(=O)(=O)c2cn(Cc3ccc(F)cc3)c3cc4c(cc3c2=O)OCO4)cc1 | -1
22 | Cn1c(C(=O)NC2CCCCC2)cc2c(=O)n3ccccc3nc21 | 4.32

Row | Compound | hERG current change (%, negative = inhibition) at 10uM [%]
23 | O=C(Nc1ccccc1N1CCN(C(=O)c2ccc(Cl)cc2)CC1)c1cc(Br)ccc1Cl | -67.7
24 | O=[N+]([O-])c1cc(Cl)ccc1Nc1ccccc1 | 9.85
25 | O=C1CCN(Cc2ccc(Br)cc2)CCN1[C@H](CO)Cc1ccccc1 | -10.4
26 | O=C(O)CCN=CC1=C(O)CC(c2ccccc2)CC1=O (centres unmarked) | 3.13
27 | CCSc1nsc(NC(=O)Nc2cccc(C(C)=O)c2)n1 | 10.5
28 | COc1cc(C(c2nnnn2C(C)(C)C)N2CCN(c3nc4ccccc4s3)CC2)ccc1O (centres unmarked) | -28.1
29 | COc1cccc2cc(C(=O)C3=C(O)C(=O)N(CCN4CCOCC4)C3c3cccs3)oc12 (centres unmarked) | 13.1
30 | CCCC(=O)N1CCN(c2ccc(NC(=O)c3cc4ccccc4o3)cc2Cl)CC1 | -56.8
31 | OC(c1ccc2c(c1)OCO2)c1nccc2ccccc12 (centres unmarked) | -1.04
32 | C=CCNC(=S)NNC(=O)c1ccncc1 | 1.85
33 | Cc1cc(C)nc(-n2cc(C(=O)c3cc(F)ccc3O)cn2)n1 | 9.85
34 | COc1ccc(-n2nc(C(=O)NCC(=O)NCCCN3CCOCC3)c3ccccc3c2=O)cc1 | 3.4
35 | COc1cc(NS(=O)(=O)c2ccc(NC(=O)C3CCCO3)cc2)nc(OC)n1 (centres unmarked) | 6.87
36 | O=C(NCc1ccc(Cl)cc1)C1CCN(C(=O)c2ccco2)CC1 | -41.4
37 | CN(CCCOc1ccccc1F)Cc1ccccc1.O=C(O)C(=O)O | -57.3
38 | CCCn1c(NCc2ccccc2NS(=O)(=O)c2ccc(C)cc2)nc2ccccc21 | 6.84
39 | Clc1ccc(C(c2nnnn2CCc2ccccc2)N2CCSCC2)cc1 (centres unmarked) | 0.814
40 | Cc1ccc(CC(=O)Nc2ncc([N+](=O)[O-])s2)cc1 | 32.5
41 | Cc1ccc(N2C(=O)CC(Sc3cccs3)C2=O)cc1 (centres unmarked) | 12
42 | CSCCC1NC(=S)N(Cc2ccccc2)C1=O (centres unmarked) | 16.3
43 | COc1ccc(NC(=O)CN(C)C(=O)c2ccc(NC3CC3)c([N+](=O)[O-])c2)cc1 | -72.8
44 | CC(Oc1ccc(Br)cc1)C(=O)O/N=C(\N)c1ccncc1 (centres unmarked) | 5.16

Row | Compound | hERG current change (%, negative = inhibition) at 10uM [%]
45 | Brc1ccc(CN2C3=NCCCN3c3ccccc32)cc1.Cl | -74.2
46 | CCOc1ccc(CC(=O)NCC2(N3CCCCC3)CCCCC2)cc1 | -17
47 | CC1=C(C(=O)OCC(Br)(Br)Br)C(c2cccc([N+](=O)[O-])c2)NC(=O)N1CCCC(=O)O (centres unmarked) | -3.03
48 | CCc1cccc2c(C(=O)CSc3nncn3C)c[nH]c12 | 7.69
49 | CN(CC(=O)Nc1ccc(S(=O)(=O)N2CCCC2)cc1)Cc1ccc(Cl)c(Cl)c1 | 0.187
50 | CC(OC(=O)c1ccncc1)C(=O)Nc1cccc(Cl)c1 (centres unmarked) | -23.2
51 | COCCCNC(=O)Cn1nnc(-c2ccc(NC(=O)c3ccccc3F)cc2)n1 | -2.44
52 | Cc1ccc(OS(=O)Nc2cccc3nccnc23)cc1 (centres unmarked) | -18.6
53 | Cc1ccc2sc(N(CCCN(C)C)C(=O)c3ccc(S(=O)(=O)N(C)C4CCCCC4)cc3)nc2c1C.Cl | -8.13
54 | COC(=O)c1ccc(OCC(O)CNCC(c2ccc(OC)cc2)N(C)C)c(OC)c1 (centres unmarked) | -21.4
55 | O=C(/C=C/c1ccccc1)NC1CCS(=O)(=O)C1 (centres unmarked) | 18.1
56 | Cc1nc2ccc([N+](=O)[O-])cc2c(=O)n1Cc1ccc(Cl)cc1 | -4.6
57 | O=S(=O)(Nc1ccc(-c2ccc3nncn3n2)cc1)c1cccc(F)c1 | 18.1
58 | Cc1ccc(NC(=O)c2cc([N+](=O)[O-])ccc2Cl)c(O)c1 | -4.12
59 | CC(C)(c1ccccc1)c1ccc(OCCN)cc1.Cl | -20.2
60 | Cc1sc2ncnc(N3CCC(C(=O)NNC(=O)c4ccc(Cl)cc4)CC3)c2c1C | -11.2
61 | O=C(c1ccc([N+](=O)[O-])cc1)N1CCN=C1SCc1ccccc1 | -72.2
62 | CCCOc1ccc(-c2nnn(CC(=O)N3CCCCC3)n2)cc1 | 12.9
63 | Cc1ccc(C)c(SCC(=O)Nc2nnc(-c3ccccc3)o2)c1 | 14.1
64 | O=C(c1ccc(OC2CCN(CCc3ccccc3)CC2)cc1)N1CCCC(O)C1 (centres unmarked) | -2.05
65 | O=C(CN1CCN(S(=O)(=O)c2ccc(F)c(Cl)c2)CC1)N1CCc2ccccc21 | -34.7
66 | CCCOC(=O)c1cccc(NC(=O)C(C)(C)C)c1 | 1.43

Row | Compound | hERG current change (%, negative = inhibition) at 10uM [%]
67 | CC(C)CN1CCN(CCCc2ccccc2)C(CCO)C1 (centres unmarked) | -35.5
68 | COC(=O)Cn1nc(-c2ccccc2)c2cc(Cl)ccc21 | -0.627
69 | O=C1CN(C(=O)c2ccccc2F)C(c2ccc(F)cc2)c2cc(Br)ccc2N1 (centres unmarked) | -23
70 | Cc1nc2cc(-c3ccc(Cl)cc3)nn2c(C)c1CCC(=O)NCc1ccco1 | -41.9
71 | COc1ccc2[nH]c(CN3CCN(CC=C(C)C)C(CCO)C3)c(C)c2c1 (centres unmarked) | -17.1
72 | O=C(CN1CCOCC1)Nc1ccc([N+](=O)[O-])cc1Br | -43.7
73 | Cc1cc(C)c(NC(=O)c2cccc3c2C(=O)N(C2CCCCC2)C3)c(C)c1 | -11
74 | COc1ccc(N2CCN(Cc3nc(N)nc(Nc4ccccc4OC)n3)CC2)cc1 | -62
75 | CCCCN(C)CCNC(=O)c1cc2cc3ccc(OC)cc3nc2o1 | -43
76 | CSc1ccc(/C=C(\C#N)C(=O)NC2CCCCC2C)cc1 (centres unmarked) | -21.7
77 | COc1cc(/C=N/NC(=O)c2nnn(-c3nonc3N)c2C(C)C)ccc1O | -2.72
78 | Cc1ccc2c(CN3CCCCC3)cc(=O)oc2c1C | -1.49
79 | CCC(=O)Nc1nnc(SCC(=O)N2c3ccccc3CC2C)s1 (centres unmarked) | 5.26
80 | CN(C)CC(C)(C)CNC(=O)c1cc(=O)c2ccccc2o1.Cl | 19.6
81 | CC(C)(C)Nc1c2ccccc2nc2ccccc12 | -68.2
82 | c1ccc(Cn2nnnc2C(c2ccccc2)N2CCN(c3nc4ccccc4s3)CC2)cc1 (centres unmarked) | -11.7
83 | O=C(CSc1ccccn1)N1CCN(c2ccccc2)CC1 | 7.55
84 | CCOC(=O)N1CCC(N(CCN(C)C)C(=S)Nc2cccc(SC)c2)CC1 | -11.6
85 | COc1ccc2c(c1)nc(SCC(O)c1ccccc1)n2C (centres unmarked) | -60.2
86 | Cc1cc([N+](=O)[O-])ccc1NC(=O)C(C)N1CCN(c2ccccn2)CC1 (centres unmarked) | -71.4

Reference: publication PMC4336329 (PLoS ONE, 2015)
